# Screens as filed in PubChem BioAssay.
# This is a sample that favours compounds with a hit; in the whole collection about 21% have one here.
# IL1B secr inh: inhibitors of inflammasome signaling (IL-1 beta secretion); THP-1 LPS/ATP IL-1B secretion, AlphaLISA, 16 h; stronger effect = lower value; activity change, % at 57.5 µM; actives 4.7% (n = 360,000); AID 743279; in the data active means activity change below about -50%; inconclusive means mostly about -30% to -49%; further: on the % scale 0 is the no-effect control and ±100 the full control effect
#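 Secreted IL-1B measured by AlphaLISA bead assay after 16 h compound exposure of THP-1 cells; compounds (final up to 57.5 uM) added 1 h before LPS (250 ng/mL) and ATP (1.25 mM) stimulation; lower signal means less secretion.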
# DT40 TDP1 CPT: growth inhibition of DT40 Tdp1-/-;hTDP1 cells with camptothecin (screen for TDP1 inhibitors); chicken DT40 Tdp1-/-;hTDP1 cells + 20 nM CPT, ATP luminescence, 48 h; Potency, µM (series often up to 46.2 µM), for inactives: at the highest dose activity change, negative = growth inhibition, actives largely listed as inhibitors; actives 12% (n = 420,000); AID 686979; further: potency means the concentration at half of the fitted maximal effect; on the % scale 0 is the no-effect control and ±100 the full control effect; nearly all actives have a fitted effect of over 55% in size
#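 Chicken DT40 Tdp1-/- cells stably complemented with human TDP1 were seeded at 400 cells/well in medium containing 20 nM camptothecin, exposed to pin-transferred compounds, and grown at 37 °C for at least 48 hr. Viability was read as ATP luminescence.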
# D3 antag: blocks the human D3 dopamine receptor | P35462 | D3R cells, DiscoveRx beta-arrestin luminescence, antagonist mode; stronger effect = lower value | max response, negative = inhibition, % | actives 2.5% (n = 360,000) | AID 652054; in the data active means max response below about -50%; inconclusive means no clear call, values can overlap the other calls; further: on the % scale 0 is the no-effect control and ±100 the full control effect
# Target sequence (P35462 whole entry, looked up): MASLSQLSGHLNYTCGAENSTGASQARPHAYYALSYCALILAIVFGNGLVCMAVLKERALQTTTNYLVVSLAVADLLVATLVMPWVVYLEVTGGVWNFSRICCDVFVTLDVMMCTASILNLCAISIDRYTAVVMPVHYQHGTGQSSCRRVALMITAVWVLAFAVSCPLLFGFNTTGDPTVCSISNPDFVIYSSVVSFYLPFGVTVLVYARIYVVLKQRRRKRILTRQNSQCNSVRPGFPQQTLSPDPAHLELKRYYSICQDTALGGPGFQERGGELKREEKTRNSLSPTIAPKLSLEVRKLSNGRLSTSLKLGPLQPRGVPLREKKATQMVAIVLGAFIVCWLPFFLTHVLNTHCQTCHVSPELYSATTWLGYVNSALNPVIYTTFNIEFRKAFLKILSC
#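 Cells plated overnight at 1500 cells/well, then exposed to library compounds with dopamine controls for 90 minutes at 37 degrees C. DiscoveRx reagent added for 30–60 minutes at room temperature; luminescence read, quantitative HTS format.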
# ClpP mod: qHTS Assay for Activators of ClpP; ATP-dependent Clp protease proteolytic subunit (Bacillus subtilis (strain 168)), P80244; Potency, µM (top dose mostly 57.5 µM), for inactives: at the top dose activity change, negative = active; purified B. subtilis ClpP, FRET peptide cleavage, 20 min; actives 1.9% (n = 340,000); active means well fitted falling curve with a large enough effect; inconclusive means small, poorly fitted or top-dose-only effect; inactive means no such curve, though single readings can be large or run the other way; further: potency means the concentration at half of the fitted maximal effect; the source files actives as falling curves though it sought activators and does not explain the sign; nearly all actives have a fitted effect of over 65% in size
# Target sequence (P80244 whole entry, looked up): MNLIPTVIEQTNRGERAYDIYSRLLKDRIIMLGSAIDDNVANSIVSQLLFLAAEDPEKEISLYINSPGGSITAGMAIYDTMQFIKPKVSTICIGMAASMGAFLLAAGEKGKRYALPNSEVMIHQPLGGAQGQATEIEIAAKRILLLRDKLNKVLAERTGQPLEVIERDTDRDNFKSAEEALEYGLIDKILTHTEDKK
#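 Buffer: 100 mM Tris/HCl pH8, 100 mM KCl, 0.05% low protease BSA, 2.5% glycerol, 0.01% Tween-20. ClpP 10 microg/mL final; 20 min RT; delta FRET normalized to ADEP and DMSO controls.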
# DT40 TDP1 no CPT: qHTS for Inhibitors of human tyrosyl-DNA phosphodiesterase 1 (TDP1): qHTS in cells in absence of CPT | actives 15% (n = 420,000) | DT40 Tdp1-/- hTDP1 cells, no CPT, ATP luminescence, 48 h | Potency, µM (titrated, usually from 46.2 µM), inactives show top-dose activity change, negative = growth inhibition, usual class: inhibitors; further: potency means the concentration at half of the fitted maximal effect; on the % scale 0 is the no-effect control and ±100 the full control effect; nearly all actives have a fitted effect of over 55% in size
#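 Seeded 400 DT40-hTDP1 cells/well (vehicle DMSO, no 20 nM CPT); pinned compounds; ≥48 hr at 37 °C; CellTiter-Glo luminescence as viability measure.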
# DRD3 agonist: agonists of human D3 dopamine receptor | P35462 | D3R DiscoveRx beta-arrestin cells, luminescence, 90 min | actives 0.58% (n = 410,000) | max activation, % | AID 652048; in the data active means max activation above about 30%; further: 0% is about no effect
#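 Agonist-mode cell screen: cells plated at 1500/well and incubated overnight at 37 °C, then exposed to library compounds for 90 min at 37 °C. Detection reagent was added for 30–60 min at room temperature, and luminescence was read.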
# An asterisk follows results filed as active; ? = inconclusive; . = no result shown. Unless noted, the call rests on the fitted dose curve; in most records, active means well fitted inhibition curve with a large enough effect; inconclusive means small, poorly fitted or top-dose-only effect; inactive means flat fitted curve, though single readings scatter.
SMILES,IL1B secr inh,DT40 TDP1 CPT,D3 antag,ClpP mod,DT40 TDP1 no CPT,DRD3 agonist
CCOC(=O)C(=O)c1c(-c2ccc(C)cc2)nc2ccccn12,-16.2,23.1µM*,-13.3,2.5%,?,-6.7
CCCC(=O)Nc1ccc(-c2cn3cccnc3n2)cc1,-8.7,-4.1%,1.4,.,?,-9.1
COc1ccc(NC(=O)c2ccco2)cc1NC(=O)c1ccc(C)cc1,-4.7,-14.0%,-3.5,-1.8%,?,-5.4
CCOc1ccc(S(=O)(=O)N2CCN(c3ccc(C)cc3C)CC2)c2ccccc12,.,.,.,-18.6%,.,4.1
O=C(O)CC1(O)C(=O)N(Cc2ccccc2)c2ccccc21 (centres undefined),14.3,8.1%,4.7,.,5.2%,1.8
CCOc1ccc(NC(=O)CSc2nnc(CNC(=O)C34CC5CC(CC(C5)C3)C4)n2CC)cc1,.,?,.,-1.3%,?,-2.1
COc1ccc(C)cc1S(=O)(=O)NCC(c1ccco1)N1CCc2ccccc2C1 (centres undefined),-9.9,29.1µM*,?,-4.3%,?,-23.0
Cc1ccc(C(=O)C(C)OC(=O)CCN=C2NS(=O)(=O)c3ccccc32)cc1 (centres undefined),8.7,-13.5%,3.7,.,-15.4%,-2.9
COc1cc(OC)c(N(C)S(=O)(=O)c2cccc(C(=O)OCC(=O)N(C)Cc3ccccc3)c2)cc1Cl,0.0,16.4µM*,-2.5,-1.1%,23.1µM*,5.8
c1ccc(Nc2nc3ccccc3o2)cc1,18.5,-24.7%,0.2,-0.2%,-8.0%,-2.6
CCc1cc(C(=O)OC)c(NC(=O)CC2Nc3cc(C)c(C)cc3NC2=O)s1 (centres undefined),0.0,-13.5%,?,-1.6%,-7.7%,-1.4
CCCc1cc2c(=O)c(-c3ccc4c(c3)OCCO4)coc2cc1OC(=O)c1ccco1,1.1,?,-21.1,-2.6%,?,19.2
Cc1ccc(S(=O)(=O)N2CCC(N3CCC(C)CC3)CC2)cc1,-7.4,-21.9%,-25.7,-0.5%,-3.2%,-6.2
O=C(Nc1nc2ccccc2n1CCN1CCCC1)C1CCCCC1,-16.7,-6.6%,-81.6*,0.1%,-4.6%,0.6
Cc1cc2c(c(=O)n1Cc1ccco1)C(c1cccnc1)C(C#N)=C(N)O2 (centres undefined),-9.0,-10.3%,-17.5,1.8%,-16.3%,-0.1
COc1ccc(S(=O)(=O)Nc2cccc(N(C)S(C)(=O)=O)c2)cc1C,10.2,25.9µM*,26.4,0.4%,20.6µM*,4.1
COC(=O)CNC(=O)CSc1nc2sccc2c(=O)n1-c1ccccc1,0.9,5.4%,-10.4,0.5%,5.9%,-23.9
CC(=O)NCCc1nc2ccccc2n1CCCCOc1ccccc1,39.4,?,16.2,0.0%,13µM*,0.0
CCC(=O)Nc1nc(C)c(-c2csc(Nc3cccc(O)c3)n2)s1,-75.1*,6.51µM*,34.9,?,3.66µM*,3.5
CC1Cc2cc(S(=O)(=O)NCCC(=O)N(C)Cc3ccccc3)ccc2N1C(=O)C1CC1 (centres undefined),-8.0,?,-6.9,0.9%,?,0.6
COc1ccc(N2c3ccccc3CN(Cc3ccccc3)[C@@H](C)[C@H]2Cc2c(C)cccc2C)cc1,32.1,18.4µM*,2.2,-18.5%,16.4µM*,-0.3
CCOC(=O)c1c(C)[nH]c(CCC(=O)NCc2ccc(OC)cc2OC)c1C,.,?,.,0.8%,16.4µM*,-6.5
COc1cccc(NC(=S)NN=C2CCCCCC2)c1,33.0,3.66µM*,-17.2,.,5.17µM*,0.0
O=C(Nc1ccc(CN2CCOCC2)cc1)c1ccc(-c2cccc(Cl)c2)o1,-59.9*,?,6.6,0.1%,?,0.6
CCC(C)N=C1CC(C)(C)CC(=O)/C1=C(/O)Cc1ccccc1 (centres undefined),-1.9,?,-26.1,.,?,-14.7
SMILES,IL1B secr inh,DT40 TDP1 CPT,D3 antag,ClpP mod,DT40 TDP1 no CPT,DRD3 agonist
COc1ccc(CCN(C)C(=O)c2c(C)noc2C)cc1OC,-7.7,-14.3%,-27.3,-1.7%,12.1%,-3.0
Cc1ccc2cc(CCNC(=O)C(C)C)c(=O)[nH]c2c1C,5.8,14.5%,23.1,-10.5%,0.7%,0.8
O=C(NCC1CC1)Nc1ccccc1F,10.6,-10.5%,5.0,.,16.2%,4.2
COc1ccc(CN2CCN(C(=O)C3CCC(CNS(=O)(=O)c4ccc(C)cc4)CC3)CC2)c(OC)c1OC (centres undefined),-11.6,?,-1.4,.,20.6µM*,1.7
Cc1cccc(C(=O)NCC(=O)OCC(=O)N(C)CC(=O)Nc2ccc(F)cc2)c1,9.5,-21.5%,20.1,3.4%,-11.2%,1.3
Cc1ccc(CN2CCSc3ccc(C(=O)Nc4ccc(Cl)cc4)cc32)cc1,.,23.1µM*,.,4.3%,?,-6.0
Oc1c(C(c2cccc(Cl)c2)N2CCOCC2)sc2nc(-c3ccco3)nn12 (centres undefined),.,-5.1%,.,-1.7%,-15.6%,-14.3
COc1ccc(CN2CCN(S(=O)(=O)c3ccc(NC(C)=O)cc3)CC2)c(OC)c1OC,-4.2,16.4µM*,2.3,0.1%,?,0.9
COc1cc2nc3n(c(=O)c2cc1OC)-c1cc2ccccc2cc1C(=O)NC3CC(C)C (centres undefined),-8.8,?,8.9,-8.1%,?,4.7
Cc1cc(C)cc(-n2c(SCC(=O)Nc3nnc(C)s3)nc3c([nH]c4ccccc43)c2=O)c1,.,?,.,-6.6%,?,4.8
Cc1ccc(CNC(=O)CCCn2nc(C)n3ccnc3c2=O)cc1,24.5,2.6%,16.2,-1.2%,-7.9%,2.8
CN(C)C(=O)c1ccc(NC(=O)c2ccccc2SCC(=O)N2CCCC2)cc1,0.0,9.3%,10.1,3.3%,-2.4%,0.1
CCOC(=O)c1sc(NC(=O)CN2CCN(c3ccc(OC)cc3)CC2)nc1C,-10.1,21.6%,-22.8,.,-27.3%,-2.4
CCc1nc2ccc(C(=O)NCCc3c[nH]c4ccccc34)cn2c1N(C=O)CCC(C)C,?,20.6µM*,-1.0,-12.9%,16.4µM*,-18.6
CC1=C(C(=O)N(C(C)C)C(C)C)CC(CC(=O)NCc2ccco2)C(=O)N1Cc1ccc(C(C)(C)C)cc1 (centres undefined),-23.1,20.6µM*,10.5,3.7%,16.4µM*,-12.4
COc1cccc(Cc2nc3ccccc3nc2SCC(=O)N2CCCc3ccccc32)c1,.,18.4µM*,.,0.9%,?,-13.1
